Assay outcomes (PubChem)
Shiga toxin inh: Shiga toxin inhibition. inhibition, % at 38.7 µM. AID 2315. 9.2% of 290,000 active. Vero cells, Shiga toxin protein synthesis inhibition reporter; in the data active = inhibition mostly above about 28%, no sharp cut-off; inactive = mostly below about 43%; note: 0% is about no effect
Cycloheximide cs: counter-screen for Shiga toxin inhibitors: cycloheximide protein synthesis inhibition. max response, %. 12% of 300,000 active. cell reporter, cycloheximide protein synthesis inhibition counterscreen; in the data active = max response mostly above about 13%, no sharp cut-off; inactive = mostly below about 14%; note: read at 38.3 µM for the half of the compounds with a filed dose; 0% is about no effect
Pf growth 48h: inhibits P. falciparum growth in the first generation, 48 h | P. falciparum luciferase growth in erythrocytes, 48 h | Potency, µM (titrated, usually from 28.7 µM), inactives show top-dose activity change, negative = inhibition, usual class: inhibitors | 5.9% of 310,000 active; note: potency is the fitted concentration of half-maximal effect; % is set by controls: 0 for no effect and ±100 for the full control effect
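First compound was added to culture medium, then infected red cells at 0.1% parasitemia and 2% hematocrit (final). After incubation at 37 C under 5% CO2, luciferase detection reagent was dispensed and light output recorded.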
AMA1 RON2 block: inhibitors of Plasmodium falciparum AMA1-RON2 interaction | AlphaScreen AMA1-biotinylated RON2 peptide binding | Potency, µM (doses to about 58.2 µM), without a hit: at the highest dose activity change, negative = inhibition, actives largely listed as inhibitors | 0.2% of 360,000 active;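 note: potency is the fitted concentration of half-maximal effect; 0% = vehicle wells and -100% = peptide control; nearly all actives have a fitted effect of over 45% in size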
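AMA1 (3D7) with his tag at 25 nM final met compounds first, then biotinylated RON2 peptide at 25 nM; detection used donor plus acceptor beads, 10 µg/mL apiece, read by AlphaScreen after 30 min at room temperature.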
Pf growth 96h: P. falciparum growth inhibition at 96 hour, primary screen for plastid delayed-death inhibitors; P. falciparum luciferase reporter growth, 96 h; Potency, µM (highest dose often 28.7 µM), without a hit: at the highest dose activity change, negative = inhibition, usual class: inhibitors; 6.9% of 320,000 active; AID 504834; note: potency is the fitted concentration of half-maximal effect; % is set by controls: 0 for no effect and ±100 for the full control effect
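P. falciparum expressing integrated firefly luciferase grown in erythrocytes (2% hematocrit, 0.05% parasitemia final) with compounds for 96 hours at 37 C, 5% CO2. Growth inhibition read as loss of luminescence after adding luciferase detection reagent.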
SARS PLP yeast: inhibitors of SARS-CoV papain-like protease in yeast; Potency, µM (titrated, usually from 32.9 µM), inactives show at the top dose activity, positive = growth rescue, most hits filed as activators; S. cerevisiae expressing SARS-CoV PLpro, growth rescue; 0.19% of 330,000 active; calls by dose curve; note: potency is the fitted concentration of half-maximal effect; 0% is about no effect; nearly all actives have a fitted effect of over 55% in size
The depositor's hits bear a star; u = inconclusive; x = no result shown; [ ] = another dose, or the depositor's remark. Shown are actives, neighbours in structure and some others; about 19% of the full set was active somewhere. Unless noted, calls come from the whole dose curve; as a rule, active = well fitted curve in the direction sought with a large enough effect; inconclusive = small, poorly fitted or top-dose-only effect, or another doubt; inactive = no such curve, though single readings can be large; an effect the other way counts as inactive or inconclusive.

SMILES | Shiga toxin inh | Cycloheximide cs | Pf growth 48h | AMA1 RON2 block | Pf growth 96h | SARS PLP yeast
COc1cc(/C=C(/C#N)c2nc(-c3cc4ccccc4oc3=O)cs2)cc([N+](=O)[O-])c1O | -14 | 0 | 2.3µM* | x | u | 1%
COCCN(C(=O)Cc1ccc(S(=O)(=O)N2CCOCC2)s1)c1c(N)n(CC(C)C)c(=O)[nH]c1=O | x | x | x | 2% | x | x
CC(C)CC(=O)NCC(C)NC(=O)CC(C)C (stereo not drawn) | 6 | -1 | 13% | 27% | 15µM* | 0%
O=C(Nc1cccc(C(F)(F)F)c1)c1ccco1 | 12 | 11* | -2% | 7% | -15% | -21%
O=C(O)c1ccc(-n2c(O)c(C=C3N=c4ccccc4=N3)sc2=S)cc1 | 2 | 0 | 30% | 62% | 112% | 1%
O=C(c1ccc(COc2ccc(Cl)cc2)o1)N1CCN(Cc2ccc3c(c2)OCO3)CC1 | -11 | 2 | 0% | -29% | x | 0%
CC(C)CC(O)(c1ccccc1)C(CN1CCOCC1)c1ccccc1 (stereo not drawn) | 18 | 20* | 0% | 5% | 11% | -1%
Cc1ccc(CSCCNC(=O)c2ccc(Cl)c(S(=O)(=O)N3CCOCC3)c2)cc1 | -7 | -2 | x | -17% | 5.2µM* | -8%
CCOc1ccc(OCCNC(=O)C(NC(=O)c2c(F)cccc2F)C(C)C)cc1 (stereo not drawn) | x | x | u | 7% | -19% | -3%
O=C(Nc1ccc(N2CCN(C(=O)c3ccco3)CC2)c(Cl)c1)c1cccs1 | 29* | 22* | 5.2µM* | -2% | x | -10%
CCOC(=O)c1c(NC(=O)COC(=O)c2ccc(Cl)nc2)sc(C)c1C | x | x | x | 0% | x | x
CC(=O)C(=Cc1ccccc1)c1ccccc1 | x | x | x | 5% | x | x
CC(=O)N1CCN(c2ccc(NCc3ccccc3)cc2)CC1 | 17 | 5 | 44% | -13% | x | -3%
COc1ccc(CN(CCCN2CCOCC2)C(=O)Nc2cccc(Cl)c2)cc1OC | -7 | -1 | u | -7% | 12µM* | -7%
c1ccc2sc(NC3=NCN(CCN4CCOCC4)CN3)nc2c1 | 13 | 2 | 17% | 1% | 23% | -1%
COc1ccc(C(=O)NC2c3ccccc3-c3ccccc32)cc1 | -12 | -3 | 14% | -2% | u | 26%
N=C1/C(=C/c2ccc(-c3cccc(C(=O)O)c3)o2)C(=O)N=C2SC(CC(=O)N3CCOCC3)=NN12 | 11 | 25* | 48% | -2% | 51% | 34%
CCOc1ccccc1Nc1nc(-c2sc(C)nc2C)cs1 | 48* | 19* | u | u | -2% | 3%
CCCC(=O)NC(c1ccc(N(C)C)cc1)c1c(O)ccc2ccccc12 (stereo not drawn) | -4 | -3 | u | u | 12µM* | 1%
Cc1cc(=O)oc2cc(OCc3nnc(-c4ccccc4Br)o3)ccc12 | -14 | -3 | x | -8% | x | 2%
c1ccc(CSc2nc3ccccc3[nH]2)cc1 | 57* | 44* | 183% | 5% | 230% | 3%
Cc1ccc(C(=O)C=Cc2cccc(C)c2)cc1 | x | x | x | 15% | x | x
CC(C)Oc1ccc(C(=O)Nc2c3c(nn2-c2ccccc2)CS(=O)(=O)C3)cc1 | -4 | -5 | u | 8% | -36% | 1%
O=S(=O)(c1ccc(OCC(O)CNCc2ccco2)c(Cl)c1)N1CCOCC1 (stereo not drawn) | 20 | -3 | 8.3µM* | 14% | u | 4%
COc1ccc(-c2cnn3cc(-c4cccc(Cl)c4)cnc23)cc1 | -9 | -6 | 30% | -4% | -1% | -2%
C=C(C)COc1ccc(-c2ncncc2Oc2ccc(OC)cc2)c(O)c1 | 85* | 28* | 3.7µM* | 33% | x | -14%
CCC(=O)NC(=S)Nc1ccc(NC(=O)c2ccccc2[N+](=O)[O-])cc1 | -8 | -3 | -2% | 4% | 0% | 7%
COc1ccc2c(c1)CCc1c(C(=O)NCc3ccco3)noc1-2 | 67* | 34* | 95% | -1% | u | -1%
Cc1ccc(-c2noc(C3CCCN(C(=O)C4CCCCC4)C3)n2)o1 (stereo not drawn) | 66 | 24* | x | -6% | 1µM* | 0%
